Measurements taken from the supplement of paper PMC11219838.
Unmarked numbers belong to inactive results.

Legend:
Conditions in all cases: 60 µM; 5 days; temperature: 20 °C
[1] = system: Meloidogyne hapla J2; test: proportion of mobile M. hapla J2 relative to DMSO control (fraction of DMSO control); higher = more viable, less nematicidal, active = 0.7 or less
Summary of the method: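 Sealed 96-well plates, each well holding around 25 M. hapla J2 in distilled water with compound pinned to 60 µM final (0.6% v/v DMSO), were shaken at 200 rpm for 5 days at 20 °C. Then 2 µL of 1 M NaOH was added to each well. Microscope-scored mobility was normalised to the mean of DMSO-only wells from the same plate. Eight such wells were on each plate, and the two biological replicates were averaged.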

[2] = system: Caenorhabditis elegans dauer (daf-2(e1370)); test: proportion of mobile C. elegans dauer larvae relative to DMSO control (fraction of DMSO control); higher = more viable, less nematicidal, active = 0.63 or less; extreme values may be limits of the assay
Summary of the method: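 Synchronized C. elegans daf-2(e1370) larvae were held at 25 °C for 48 h on MYOB plates with E. coli OP50 to form dauers, and about 20 dauers were added per 96-well well in liquid NGM. Compound was pinned to 60 µM final (0.6% v/v DMSO), and sealed plates were shaken at 200 rpm for 5 days at 20 °C. The proportion of mobile worms was scored under a dissection microscope relative to DMSO controls and averaged over two biological replicates.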

[3] = system: Ditylenchus dipsaci; test: proportion of mobile D. dipsaci (mixed stage) relative to DMSO control (fraction of DMSO control); higher = more viable, less nematicidal, active = 0.86 or less; extreme values may be limits of the assay
Summary of the method: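 Mobility, expressed relative to DMSO controls, is the mean of two biological replicates. The test organisms were D. dipsaci grown on pea plants in Gamborg B-5 agar and extracted into water by filter funnel, with about 20 added per well of a 96-well plate in distilled water. Compound was pinned to 60 µM final (0.6% v/v DMSO), plates were sealed and shaken at 200 rpm for 5 days at 20 °C, and mobile worms were scored under a microscope once 2 µL 1 M NaOH had been added.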

Structure (SMILES) | proportion of mobile M. hapla J2 [1] | proportion of mobile C. elegans dauer larvae [2] | proportion of mobile D. dipsaci [3]
Cc1ccc(C)c(OCc2nc(-c3cccnc3)no2)c1 | 1.04 | 1 | 1
Clc1ccc(CSc2nnc(-c3ccccc3)o2)cc1Cl | 1.01 | 1 | 1
COc1ccc(-c2nnc(SCc3ccccc3)o2)cc1 | 0.96 | 1 | 1
COc1ccccc1-c1nc(-c2ccccc2)no1 | 1 | 1 | 1
O=C(CSc1nnc(-c2ccncc2)o1)Nc1cccc(Cl)c1Cl | 0.818 | 1 | 1
COC(=O)CSc1nnc(-c2ccc(C(C)(C)C)cc2)o1 | 0.976 | 1 | 1
Clc1ccc(-c2nc(-c3ccncc3)no2)cc1 | 1.03 | 1 | 1
COc1cccc(-c2noc(COc3cccc(C)c3)n2)c1 | 0.995 | 1 | 1
O=C(CSc1nnc(-c2ccco2)o1)Nc1ccc(F)cc1 | 0.939 | 1 | 1
CCOc1ccccc1-c1nnc(SCC(=O)Nc2nccs2)o1 | 0.739 | 1 | 1
CC(C)(C)c1ccc(-c2noc(COc3ccccc3)n2)cc1 | 0.776 | 1 | 1
CCOc1cc(-c2nc(-c3cc4ccccc4nc3OC)no2)cc(OCC)c1OCC | 1.04 | 1 | 1
c1cncc(-c2noc(-c3cccc4ccccc34)n2)c1 | 1.04 | 1 | 1
COc1ccc(-c2noc(-c3ccc(Cl)cc3Cl)n2)cc1 | 1.04 | 1 | 1
O=C(CSc1nnc(-c2ccc(Cl)cc2)o1)Nc1ccc(F)cc1 | 0.912 | 1 | 1
COc1nc(C)ccc1-c1noc(-c2ccccc2C)n1 | 0.668 (active) | 1 | 1
O=C(CSc1nnc(-c2ccc(Cl)cc2)o1)Nc1ccccc1C(F)(F)F | 0.752 | 1 | 1
COc1nc(C)ccc1-c1noc(-c2ccccc2Br)n1 | 0.917 | 1 | 1
O=C(Nc1ccccc1-c1nc(-c2cccnc2)no1)c1ccc(Cl)cc1 | 0.98 | 1 | 1
